Source: PubChem BioAssay AID686979 (National Center for Advancing Translational Sciences (NCATS), 2013)
Several values for one entry are separate records, joined by “and”; a condition that tells them apart may be missing. Equal entries are not always repeated. Among all 420,000 compounds or so, about 50,000 (12%) were called active. Where a call stands in place of a potency, no number is given. Roughly 26% stayed inconclusive and do not appear here. Calls come from the whole dose curve; as a rule, active = well fitted inhibition curve with a large enough effect; inconclusive = small, poorly fitted or top-dose-only effect; inactive = flat fitted curve, though single readings scatter. For the sample, actives were picked, then their nearest neighbours and some compounds at random.

Assay: qHTS for Inhibitors of human tyrosyl-DNA phosphodiesterase 1 (TDP1): qHTS in cells in presence of CPT; note: nearly all actives have a fitted effect of over 55% in size
Conditions: chicken DT40 Tdp1-/-;hTDP1 cells + 20 nM CPT, ATP luminescence, 48 h; series mostly up to 46.2 µM
Outline: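 Cell growth measured by CellTiter-Glo luminescence after a minimum 48 h, 37 C compound exposure with 20 nM CPT in Tdp1-knockout DT40 cells stably expressing hTDP1, seeded 400/well; qHTS titration format.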
Potency is the fitted concentration of half-maximal effect.

Structure (SMILES) | Potency
C(#CCN1CCOCC1)CCCN1CCOCC1 | inactive
O=C(Nc1nnc(S(=O)(=O)N2CCCCCC2)s1)c1cccc(Br)c1 | 5.8 µM (active) and 25.9 µM (active)
CCN1/C(=C/C(=S)Nc2ccccc2)Sc2ccccc21 | inactive
CCCCCCCCC(=O)NCCOc1ccccc1 | inactive
Cc1ccc(C(=O)N/N=C/c2cccc3ccccc23)cn1 | inactive
O=C(CCN1C(=O)c2ccccc2C1=O)NCCCn1ccnc1 | inactive
N/C(=N\OC(=O)Nc1ccccc1)c1ccno1 | inactive
COc1ccc(C)cc1N(C)C(=O)c1c(C)oc2ncnc(N3CCOCC3)c12 | inactive
Cc1cn(C2OC[C@@H](O)[C@@H]2CO)c(=O)[nH]c1=O (some centres not stated) | inactive
Cc1ccc(Nc2c(-c3ccc(Cl)cc3)nc3sccn23)c(C)c1 | inactive
C/C=C/C=C/C(=O)O | inactive
CCOCCCNC(=O)c1cc2c(=O)n3ccccc3nc2s1 | inactive
Cc1ccc(NC(=O)c2cc3ccccc3o2)cc1 | inactive
COCCN1C=C2C(=O)C(C)(OC(=O)C3CCCC3)C(=O)C=C2C=C1c1ccsc1 (configuration not stated) | inactive
Cc1cccc(NC(=O)CN2CCN(C(=O)C3CCN(C(=O)/C=C/c4ccccc4)CC3)CC2)c1C | 16.4 µM (active)
CCOC(=O)c1ccc(NC(=O)c2c(NCc3cccs3)sc3c2CCCC3)cc1 | 16.4 µM (active)
COC1=NC2=NCCN2C(OC)=N1 | inactive
O=C(CCN1CCc2ccccc2C(O)(c2ccccc2)C1)c1ccc2c(c1)OCCO2 (configuration not stated) | 2.31 µM (active)
C=CCNC(=O)c1ccc2nc(-c3ccco3)c(-c3ccco3)nc2c1 | 11.2 µM (active)
CCn1c(SCC(=O)NC2CCCC2)nnc1-c1ccoc1C | inactive
COCC(C)OC(=O)c1c(N)n(CCCN2CCOCC2)c2nc3ccccc3nc12 (configuration not stated) | inactive
Cc1cccc(C(=O)NNC(=O)CSc2nnc(C(C)C)n2C)c1 | inactive
C[C@H]1CN([C@@H](C)CO)C(=O)CCCn2cc(nn2)CO[C@@H]1CN(C)S(=O)(=O)c1ccc(-c2ccccc2)cc1 | inactive
CC(C)Cc1nnc(NC(=O)CN2C(=O)NC3(CCCCC3)C2=O)s1 | inactive
COCCC(=O)N1CCC(Oc2ccc(C(=O)NCc3ccon3)cc2)CC1 | inactive
CC(NC(=O)C(=O)N/N=C/c1ccc(Cl)cc1)c1ccccc1 (configuration not stated) | inactive

Structure (SMILES) | Potency
O=c1[nH]c2ccccc2s1 | inactive
Cc1ccc(OCCC(=O)OCC(=O)N2c3ccccc3NC(=O)C2(C)C)cc1 | inactive
Cn1c2ccccc2c2cc(/C=C(\NC(=O)c3ccccc3)C(=O)NCC(=O)O)ccc21 | inactive
CCN(CC)S(=O)(=O)c1ccc2c(c1)nc(CN(C)C(=O)Nc1ccc(Cl)cc1)n2C | 18.4 µM (active)
Cc1ccc(S(=O)(=O)N2CCC(C)CC2)cc1C(=O)NCc1ccccn1 | inactive
COc1ccccc1NC(=O)C[n+]1ccccc1 | inactive
OCC1(CO)CC2(C1)CC(CO)(CO)C2 | inactive
Cc1ccc(Cc2c(C)nc3nc(SCC(=O)NCCN4CCOCC4)nn3c2C)cc1 | inactive
CCOc1ccc(CNC(=O)CCc2c(C)nn(-c3ccc(N4CCCCC4)nn3)c2C)cc1 | 25.9 µM (active)
Cc1ccc(S(=O)(=O)N(C)C)cc1NC(=O)C1Cc2ccccc2CN1C(=O)c1ccco1 (configuration not stated) | inactive
Nc1ccn(C2CC(O)C(CO)O2)c(=O)n1 (configuration not stated) | inactive
C/C(=N/NS(=O)(=O)c1ccccc1)c1ccc(NC(=O)C(F)(F)F)cc1 | inactive
c1ccc(C[C@H]2CNCCN2CCC23CC4CC(CC(C4)C2)C3)cc1 | 10.3 µM (active)
CCOCCCNC(=O)c1cn(CC(C)C)c(=O)c2c1c1ccccc1n2C | inactive
Cc1cc(NC(=O)CCC(=O)N(CC(=O)NCC2CCCO2)c2ccccc2)no1 (configuration not stated) | inactive
Cc1ccc(C(=O)N/C(=C/c2cccnc2)C(=O)O)cc1 | inactive
CN(C(=O)CC1C(=O)NCCN1Cc1ccc2ccccc2c1)C1CCOCC1 (configuration not stated) | inactive
Cc1cc(OCCCCOc2ccc(C#N)cc2)ccc1[N+](=O)[O-] | 13 µM (active)
Cc1ccc(S(=O)(=O)N2[C@@H](c3ccccc3F)C(C(=O)O)=CC[C@H]2c2ccc(Cl)cc2)cc1 | inactive
O=C(Oc1ccc(C(=S)N2CCOCC2)cc1)c1ccc(F)cc1 | inactive
COc1cc(NS(=O)(=O)c2cccs2)cc(OC)c1 | inactive
O=C1c2ccccc2C(O)N1Cc1ccccc1 (configuration not stated) | inactive
CC(=O)Nc1ccc(NC(=O)C(C)n2c3ccccc3c3nc(=O)cc(C)n32)cc1 (configuration not stated) | inactive
COc1ccc2[nH]c3c(c2c1)CCN1C(=O)C(CC(=O)NCCc2ccccn2)C[C@H](C(=O)N2CCOCC2)[C@@]31C (some centres not stated) | inactive
O=C(CCCCCNC(=O)c1ccccc1)N/N=C/c1ccccc1 | inactive
COC(=O)c1ccc(Nc2ncnc3sccc23)cc1 | inactive

Structure (SMILES) | Potency
COc1ccc(-c2cc(C)nc3nc(N)nn23)cc1 | inactive
Cc1nn(-c2ccccc2)nc1C(=O)OCC(=O)N1CCCCC1C (configuration not stated) | inactive
COc1ccc(CCNC(=O)Nc2ccc3c(c2)c(=O)n(C)n3C)cc1OC | inactive
O=C(CN1CCCCCC1)Nc1ccc(Br)cc1[N+](=O)[O-] | inactive
COc1cc(/C=C2\C(=N)N3N=C(CC(=O)N4CCOCC4)SC3=NC2=O)cc(OC)c1OC | inactive
CCCn1nc(NC(=O)C(C)C)c2cc3cc(OC)ccc3nc21 | 29.1 µM (active)
Cc1ccc(NC(=O)C2CCC(C(C)(C)C)CC2)cc1S(=O)(=O)N1CCOCC1 (configuration not stated) | 13 µM (active)
CCC1Oc2ccccc2N(CC(=O)NCCCN2CCN(CC)CC2)C1=O (configuration not stated) | inactive
CCN(CC)CCn1cnc2c1c(=O)[nH]c(=O)n2Cc1ccccc1 | inactive
CN(C(=O)c1cccc(NC(=O)Cc2ccc(NC(=O)C3CCCN(C(=O)C4CC4)C3)cc2)c1)C1CC1 (configuration not stated) | inactive
Cc1onc(C(=O)NN)c1-c1csc(COc2ccccc2)n1 | inactive
CCc1c(C)sc(NC(=O)C2c3ccccc3Oc3ccccc32)c1C(=O)OC(C)C | inactive
Cc1ccnc2nc(C(=O)Nc3nnc(-c4ccccc4)o3)nn12 | inactive
Cn1cccc1C(=O)OCC(=O)c1ccc(Br)s1 | inactive
O=C(Nc1ccc(C(=O)O)cc1)/C(=C\c1ccccc1)NC(=O)c1ccc(Br)cc1 | inactive
CCC(=O)Nc1nnc(S(=O)(=O)N2CCCc3ccccc32)s1 | inactive
c1ccc(-c2nc(NCc3ccco3)c3ccccc3n2)cc1 | 16.4 µM (active)
Cn1c(SCC(=O)N2CCCC2)nnc1-c1ccc2c(c1)OCO2 | inactive
C/C=C1\C2C=C(C)CC1(N)c1ccc(=O)[nH]c1C2 (configuration not stated) | inactive
Cc1cc(Cl)ccc1NC(=S)N1CCC(C(N)=O)(N2CCCCC2)CC1 | inactive
Cc1ccc(NC(=O)C(Cc2ccccc2)NS(=O)(=O)c2ccc3c(c2)oc(=O)n3C)cc1C (configuration not stated) | inactive
CCOc1ncccc1C(=O)Nc1ccc(S(=O)(=O)Nc2nc(C)cc(C)n2)cc1 | inactive
CCOC(=O)C(Sc1ncc(C#N)c(N)n1)C(C)C (configuration not stated) | inactive
COc1ccc(C2CC(c3cccs3)=NN2C(=O)COC(=O)c2cc3ccccc3cc2O)cc1OC (configuration not stated) | inactive
C[C@H]1CN([C@@H](C)CO)C(=O)CCCn2cc(nn2)CO[C@@H]1CN(C)S(=O)(=O)c1cccs1 | inactive
COc1cc(C2C(C(=O)c3sc(C)nc3C)=C(O)C(=O)N2CCN(C)C)cc(OC)c1OC (configuration not stated) | inactive

Structure (SMILES) | Potency
Cc1cccc(OCC(=O)OCC(=O)Nc2ccc(Cl)cn2)c1 | inactive
Cc1ccc(NC(=O)CCC(=O)c2ccc(Br)cc2)cc1 | inactive
CCOc1ccc(CN2CCN(Cc3c[nH]c4ccccc34)CC2)cc1 | 3.66 µM (active)
CC1(C(=O)NCc2ccc3c(c2)OCO3)CCN1C(=O)Cc1cccs1 (configuration not stated) | inactive
CCOC(=O)c1cnc(-c2ccccc2)nc1Oc1ccc(C)cc1 | inactive
Cc1ccc(NC(=O)c2ccn(C(=O)Nc3ccccc3)n2)c(C)c1 | inactive
CCN(C[C@H]1N[C@@](CC)(C(=O)OC)[C@H]2C(=O)N(C)C(=O)[C@@H]12)C(=O)Nc1ccc(F)cc1 | inactive
Nc1nc(NCc2ccccc2)n(-c2ccccc2)n1 | inactive
Nc1ccc(C(=O)N2CCN(S(=O)(=O)c3ccc(Cl)cc3)CC2)cc1[N+](=O)[O-] | inactive
CCOc1cccc(/C=N/NC(=S)NCCN2CCOCC2)c1O | 4.11 µM (active)
CN(CCOc1ccccc1)C(=O)c1cc(COc2c(F)cccc2F)on1 | inactive
CCCC(=O)Nc1cc2nn(-c3ccccc3)nc2cc1C | inactive
COc1ccc2nc(C)cc(Nc3cccc(C(=O)O)c3)c2c1 | inactive
Cc1cccc(N2CCN(C(=O)c3ccc4c(c3)CCN4S(=O)(=O)c3ccccc3)CC2)c1C | 5.8 µM (active)
COc1cccc(C(O)Cc2nc3ccccc3n2C)c1OC (configuration not stated) | inactive
COc1cc(/C=N/Nc2nc3ccccc3s2)ccc1O | 1.46 µM (active)
CCC(C)[C@H]1COCCS(=O)(=O)N1Cc1ccc(C)cc1 (some centres not stated) | inactive
CC1CCN(CCCNC(=O)CN2C(=O)CSc3ccc(S(=O)(=O)N4CCCCC4)cc32)CC1 | inactive
N#Cc1nc(/C=C/c2ccc(F)cc2)oc1NCc1ccc(F)cc1 | inactive
O=C(NC1CCCCC1)C1CCCN(S(=O)(=O)c2ccc(Br)s2)C1 (configuration not stated) | inactive
Cc1ccc(CCNC(=O)c2ccc(CS(=O)(=O)Cc3cccc(C)c3)o2)cc1 | 23.1 µM (active)
COC(=O)c1ccc(COc2ccc(C#N)cc2)o1 | inactive
CN(CC(=O)NC1CCCC1)S(=O)(=O)c1cnc[nH]1 | inactive
Cc1ccc(C(=O)N/C(=C\c2cccs2)C(=O)NCCc2ccccn2)cc1C | inactive
